Source: PubChem BioAssay
Records with an inconclusive call do not appear. Calls of active or inactive are those of the source.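 The calls were made as follows, unless noted: active = aptamer binding inhibition above 30%, about 3 SD of noise from non-fluorescent compounds; inactive = inhibition at or below 30%.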

How the values were obtained:
[1] = rapamycin-like changes in RPL19A-GFP expression – cell-based, S. cerevisiae, multiplex flow cytometry, primary screen (AID 1862; in the data active = percent of DMSO control GFP below about 86%;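 also: lower values mimic rapamycin by blocking the RPL19A rise seen in DMSO cells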); conditions: S. cerevisiae RPL19A-GFP strain, flow cytometry fluorescence, 3 h; at 10 µM; stronger effect = lower value
[2] = TOR pathway GLN3 branch reporter MEP2-GFP changes – S. cerevisiae, multiplex flow cytometry, primary screen (AID 1867;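 active = GFP response, as percent of the DMSO control, above the screen-wide mean plus 3 SD, about 139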;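 also: median GFP channel fluorescence of barcode-gated MEP2-GFP cells measured by flow cytometry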); conditions: S. cerevisiae MEP2-GFP strain, 3 h, at 10 µM, stronger effect = higher value, 100% means same as DMSO wells
[3] = TOR pathway RTG branch CIT2 reporter changes – S. cerevisiae, GFP fusion, multiplex flow cytometry, primary screen (AID 1870;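 active = percent response above a set limit, the screen-wide mean plus 3 SD, cut at about 130% in these data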;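 also: barcoded CIT2-GFP strain pooled with four other GFP strains with rapamycin as positive control; median GFP fluorescence per well over plate mean of DMSO wells so 100% = DMSO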); conditions: S. cerevisiae CIT2-GFP expression, 3 h, at 10 µM, stronger effect = higher value
[4] = TOR pathway LAP4-GFP level changes – S. cerevisiae, multiplex flow cytometry, primary screen (AID 1873;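 active = GFP signal, as percent of the solvent control, above the screen mean plus 3 SD, about 149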); conditions: S. cerevisiae LAP4-GFP expression, 3 h, at 10 µM, stronger effect = higher value
[5] = yeast AGP1-GFP level changes, GLN3 branch – cell-based, multiplex flow cytometry, S. cerevisiae, primary screen (AID 1887;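 active = GFP signal above the screen-wide mean plus 3 SD, that is over about 124.5% of the solvent control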;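 also: AGP1-GFP fusion strain of S. cerevisiae within a five-strain barcoded multiplex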); conditions: 3 h, at 10 µM, stronger effect = higher value
[6] = reduced mouse 2C T cell binding to pMHC/ICAM-1 vesicles – MLPCN validation set, flow cytometry, LFA-1/ICAM-1 modulator project, pilot screen (AID 2523;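 active = response below a set limit, under 55% cells CD8-positive and vesicle-bound, and CD8 cells' 90th-percentile brightness under 279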;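 as to vesicle binding response: mean PE anti-B7-1 fluorescence of CD8+ cells relative to row control; 100% = QL9-loaded vesicles with DMSO vehicle in the same plate row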); conditions: 2C mouse CD8+ T cells, at 7 µM, stronger effect = lower value; double positive events: measured here: CD8+/vesicle+ event percentage
[7] = target: Integrin beta-1 (Homo sapiens) + Integrin alpha-4 (Homo sapiens) (UniProt P13612+P05556); assay: alpha4beta1 integrin LIBS antibody binding reduction – U937 cells, HUTS-21 mAb, flow cytometry, validation set, VLA-4 allosteric modulator project, pilot screen (AID 2674;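 active = inhibition above 50%, about 3 SD of the validation set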;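 also: antibody binding induced by the VLA-4 ligand LDV present at three times its Kd; 0% = LDV ligand with antibody and no compound and 100% = antibody without LDV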); conditions: HUTS-21 LIBS mAb binding, at 6.7 µM, stronger effect = higher value, binding induced by LDV ligand
Integrin beta-1 (Homo sapiens) + Integrin alpha-4 (Homo sapiens), sequence (P05556 whole entry, looked up): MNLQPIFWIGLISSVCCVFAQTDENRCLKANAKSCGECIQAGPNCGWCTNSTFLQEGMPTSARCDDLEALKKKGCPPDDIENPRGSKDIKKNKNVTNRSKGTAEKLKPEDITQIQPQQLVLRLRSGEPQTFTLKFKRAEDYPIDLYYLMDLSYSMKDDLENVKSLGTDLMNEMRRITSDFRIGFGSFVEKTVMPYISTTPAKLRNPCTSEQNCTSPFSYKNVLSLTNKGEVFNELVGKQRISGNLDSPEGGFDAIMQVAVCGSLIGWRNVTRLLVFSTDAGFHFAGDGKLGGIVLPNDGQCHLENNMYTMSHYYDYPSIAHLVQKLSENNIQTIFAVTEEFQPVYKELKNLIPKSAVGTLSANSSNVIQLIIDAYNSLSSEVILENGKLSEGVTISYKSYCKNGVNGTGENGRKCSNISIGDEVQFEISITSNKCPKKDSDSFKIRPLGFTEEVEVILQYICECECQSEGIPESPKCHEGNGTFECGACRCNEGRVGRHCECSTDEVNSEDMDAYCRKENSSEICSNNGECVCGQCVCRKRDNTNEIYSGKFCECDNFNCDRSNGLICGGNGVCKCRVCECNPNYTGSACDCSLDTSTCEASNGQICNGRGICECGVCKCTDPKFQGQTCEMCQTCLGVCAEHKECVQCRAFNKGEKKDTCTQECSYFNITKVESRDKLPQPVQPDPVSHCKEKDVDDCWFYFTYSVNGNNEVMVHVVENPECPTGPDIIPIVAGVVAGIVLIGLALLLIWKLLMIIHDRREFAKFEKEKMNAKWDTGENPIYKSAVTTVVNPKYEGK
Integrin beta-1 (Homo sapiens) + Integrin alpha-4 (Homo sapiens), sequence (P13612 whole entry, looked up): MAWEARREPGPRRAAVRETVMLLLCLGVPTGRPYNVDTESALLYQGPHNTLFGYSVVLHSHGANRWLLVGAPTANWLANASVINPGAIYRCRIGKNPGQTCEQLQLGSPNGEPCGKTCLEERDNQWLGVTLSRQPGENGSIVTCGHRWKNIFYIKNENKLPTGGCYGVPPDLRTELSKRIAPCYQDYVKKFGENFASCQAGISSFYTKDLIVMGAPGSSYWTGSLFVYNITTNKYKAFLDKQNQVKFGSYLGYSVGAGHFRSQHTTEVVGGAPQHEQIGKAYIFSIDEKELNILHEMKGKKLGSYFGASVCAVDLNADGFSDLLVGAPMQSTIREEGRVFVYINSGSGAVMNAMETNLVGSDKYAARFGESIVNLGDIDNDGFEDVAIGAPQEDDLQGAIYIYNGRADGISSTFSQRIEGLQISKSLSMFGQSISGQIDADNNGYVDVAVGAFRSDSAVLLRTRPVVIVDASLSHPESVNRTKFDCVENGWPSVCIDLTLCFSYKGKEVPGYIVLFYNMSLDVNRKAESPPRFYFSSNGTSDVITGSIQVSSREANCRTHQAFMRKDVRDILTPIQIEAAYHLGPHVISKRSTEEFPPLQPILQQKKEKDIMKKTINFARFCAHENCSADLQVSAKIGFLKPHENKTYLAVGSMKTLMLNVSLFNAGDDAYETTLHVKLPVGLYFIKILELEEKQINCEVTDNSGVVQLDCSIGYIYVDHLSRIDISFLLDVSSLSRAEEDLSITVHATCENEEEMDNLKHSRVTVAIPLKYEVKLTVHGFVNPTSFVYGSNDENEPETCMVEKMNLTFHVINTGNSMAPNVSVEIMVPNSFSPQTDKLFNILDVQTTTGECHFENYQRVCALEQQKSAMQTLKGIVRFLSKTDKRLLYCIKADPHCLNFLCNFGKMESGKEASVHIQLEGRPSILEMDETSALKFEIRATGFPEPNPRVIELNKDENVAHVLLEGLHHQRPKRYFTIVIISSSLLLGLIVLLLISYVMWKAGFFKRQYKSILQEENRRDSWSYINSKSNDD

[8] = calorie-restriction mimetic ROS inhibitors, yeast – validation compound set, pilot screen (AID 2706;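 active = superoxide response below 65% of plate, a cut near 3 SD across the whole screen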;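 also: yeast exposed to compound for one week at 30 degrees C before staining; 100% = mean of all compound wells on the same plate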); conditions: S. cerevisiae aging, superoxide DHE fluorescence; at 10 µM; stronger effect = lower value
[9] = target: Beta-adrenergic receptor kinase 1 (Homo sapiens) (UniProt P25098); assay: GRK2 binders displacing RNA aptamer, biochemical, validation, human GRK2, bead flow cytometry (AID 488806); conditions: bead-bound GRK2, FAM-aptamer displacement, at 10 µM, stronger effect = higher value
Beta-adrenergic receptor kinase 1 (Homo sapiens), sequence (P25098 whole entry, looked up): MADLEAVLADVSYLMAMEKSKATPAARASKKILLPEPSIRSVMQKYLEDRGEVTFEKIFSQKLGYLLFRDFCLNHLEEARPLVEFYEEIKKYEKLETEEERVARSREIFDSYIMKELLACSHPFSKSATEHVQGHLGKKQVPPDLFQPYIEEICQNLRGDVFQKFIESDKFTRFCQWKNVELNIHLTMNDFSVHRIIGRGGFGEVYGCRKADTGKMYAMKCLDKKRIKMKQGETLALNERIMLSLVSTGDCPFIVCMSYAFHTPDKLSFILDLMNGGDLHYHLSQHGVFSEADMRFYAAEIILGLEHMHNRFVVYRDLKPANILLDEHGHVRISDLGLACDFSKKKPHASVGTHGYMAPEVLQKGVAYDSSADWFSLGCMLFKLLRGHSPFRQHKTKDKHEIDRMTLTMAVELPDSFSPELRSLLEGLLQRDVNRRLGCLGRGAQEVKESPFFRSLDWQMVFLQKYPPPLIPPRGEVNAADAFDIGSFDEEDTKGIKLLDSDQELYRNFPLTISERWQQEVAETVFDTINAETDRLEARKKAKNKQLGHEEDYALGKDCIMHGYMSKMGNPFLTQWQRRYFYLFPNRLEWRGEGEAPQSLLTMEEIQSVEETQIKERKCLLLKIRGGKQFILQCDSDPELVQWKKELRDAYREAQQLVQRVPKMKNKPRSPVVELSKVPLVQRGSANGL

[10] = target: Beta-2 adrenergic receptor (Homo sapiens) (UniProt P07550); assay: agonist-induced loss of surface beta2AR – cell-based, FAP fluorogen, flow cytometry, validation set, pilot screen (AID 504459;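 active = percent response above 42, roughly 3 SD of non-fluorescent test compounds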;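 also: agonist-driven loss of surface beta2AR via internalization measured by FAP dye flow cytometry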); conditions: Am2.2-beta2AR cells, at 10 µM, stronger effect = higher value
Beta-2 adrenergic receptor (Homo sapiens), sequence (P07550 whole entry, looked up): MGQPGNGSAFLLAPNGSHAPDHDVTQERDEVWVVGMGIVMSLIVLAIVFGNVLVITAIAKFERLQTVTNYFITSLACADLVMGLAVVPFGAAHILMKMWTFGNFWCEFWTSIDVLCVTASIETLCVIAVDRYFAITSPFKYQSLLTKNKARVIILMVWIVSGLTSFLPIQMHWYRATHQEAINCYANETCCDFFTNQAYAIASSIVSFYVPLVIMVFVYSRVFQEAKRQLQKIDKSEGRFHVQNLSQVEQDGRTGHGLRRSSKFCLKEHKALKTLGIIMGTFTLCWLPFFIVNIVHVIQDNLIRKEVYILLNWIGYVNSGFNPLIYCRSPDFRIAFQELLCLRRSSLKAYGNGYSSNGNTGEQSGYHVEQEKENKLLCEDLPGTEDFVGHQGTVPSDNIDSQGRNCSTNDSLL

[11] = target: AP-2 complex subunit beta (Homo sapiens) (UniProt P63010); assay: beta-arrestin/AP2 interaction blockers – biochemical, validation set, GST-AP2 beads, flow cytometry, pilot screen (AID 504541;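 active = inhibition above 54%, about 3 SD of non-fluorescent compounds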;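 also: AP2 carries R879A mutation and is captured from E. coli lysate; bead-bound FITC arrestin peptide fluorescence measuring arrestin peptide binding to AP2; 0% = DMSO wells and 100% = excess unlabeled arrestin peptide control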); conditions: FITC arrestin peptide, at 10 µM, stronger effect = higher value, AP2 beta2 appendage fragment, R879A mutant
AP-2 complex subunit beta (Homo sapiens), sequence (P63010 whole entry, looked up, the tested form may be a part, one chain of several): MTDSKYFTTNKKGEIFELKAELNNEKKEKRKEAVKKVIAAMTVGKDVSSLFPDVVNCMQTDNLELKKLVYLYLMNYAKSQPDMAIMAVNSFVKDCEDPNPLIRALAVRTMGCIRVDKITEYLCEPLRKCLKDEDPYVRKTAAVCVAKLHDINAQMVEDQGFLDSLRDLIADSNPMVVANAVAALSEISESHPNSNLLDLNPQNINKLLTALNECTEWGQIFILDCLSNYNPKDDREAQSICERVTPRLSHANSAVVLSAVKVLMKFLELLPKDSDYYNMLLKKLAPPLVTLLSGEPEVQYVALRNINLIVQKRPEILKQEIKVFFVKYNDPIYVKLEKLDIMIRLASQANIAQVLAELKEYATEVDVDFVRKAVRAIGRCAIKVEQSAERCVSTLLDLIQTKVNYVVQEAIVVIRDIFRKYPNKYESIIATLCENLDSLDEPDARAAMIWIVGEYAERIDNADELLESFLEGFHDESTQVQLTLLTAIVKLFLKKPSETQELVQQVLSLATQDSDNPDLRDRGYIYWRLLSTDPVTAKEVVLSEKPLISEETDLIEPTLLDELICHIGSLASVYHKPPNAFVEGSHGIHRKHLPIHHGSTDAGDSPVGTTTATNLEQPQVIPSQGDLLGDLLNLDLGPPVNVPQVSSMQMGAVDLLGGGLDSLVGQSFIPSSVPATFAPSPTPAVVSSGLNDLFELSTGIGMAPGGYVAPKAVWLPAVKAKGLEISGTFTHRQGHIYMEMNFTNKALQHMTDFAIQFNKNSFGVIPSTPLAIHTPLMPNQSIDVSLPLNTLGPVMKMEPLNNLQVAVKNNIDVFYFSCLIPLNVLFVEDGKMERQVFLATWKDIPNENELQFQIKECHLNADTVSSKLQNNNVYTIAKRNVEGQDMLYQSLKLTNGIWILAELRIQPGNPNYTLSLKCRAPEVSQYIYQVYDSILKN

[12] = cytosolic pH regulators acting via V-ATPase – S. cerevisiae, pHLuorin, HTS validation (AID 504600; in the data active = response above about 15%;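 also: plate controls were DMSO for no effect and reference compound for full effect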); conditions: V-ATPase proton transport, at 10 µM, stronger effect = higher value
[13] = test system: anti-desmoglein-3 scFv antibody binding to human DSG3; assay: blockers of pathogenic pemphigus antibody–desmoglein-3 binding – biochemical, validation compound set, bead-based, flow cytometry, pilot screen (AID 588368;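 active = binding below the plate cutoff, the plate median minus 3 SD, with a reading above zero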;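 also: signal is the median channel fluorescence of bead-bound GFP antibody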); conditions: Protein G beads, DSG3-Fc, scFv-GFP binding, at 10 µM, stronger effect = lower value
[14] = Nile Red efflux blockade in pump-expressing yeast – validation compound set, multiplex, phenotypic, pilot screen (AID 588506;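 active = efflux inhibition above 0.42, the validation set average plus 4 SD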;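 also: Nile Red retained in cells so higher fluorescence means more efflux inhibition; 0 = negative control wells and 1 = enniatin B 25 µM full block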); conditions: S. cerevisiae pump-expressing triplex, Nile Red efflux flow cytometry; at 10 µM; stronger effect = higher value; the pumps come from Candida albicans
[15] = target: ATP-binding cassette sub-family B member 6 (Homo sapiens) (UniProt Q9NP58); assay: blockers of ABCB6-driven porphyrin uptake – K562-ABCB6 cells, flow cytometry, validation set, pilot screen (AID 588550;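 active = inhibition above the screen-wide mean plus 3 SD, about 51%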;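 also: 0% = DMSO wells and 100% = benzethonium chloride 70 µM positive control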); conditions: K562-ABCB6 porphyrin accumulation, 1 h, at 10 µM, stronger effect = higher value
ATP-binding cassette sub-family B member 6 (Homo sapiens), sequence (Q9NP58 whole entry, looked up): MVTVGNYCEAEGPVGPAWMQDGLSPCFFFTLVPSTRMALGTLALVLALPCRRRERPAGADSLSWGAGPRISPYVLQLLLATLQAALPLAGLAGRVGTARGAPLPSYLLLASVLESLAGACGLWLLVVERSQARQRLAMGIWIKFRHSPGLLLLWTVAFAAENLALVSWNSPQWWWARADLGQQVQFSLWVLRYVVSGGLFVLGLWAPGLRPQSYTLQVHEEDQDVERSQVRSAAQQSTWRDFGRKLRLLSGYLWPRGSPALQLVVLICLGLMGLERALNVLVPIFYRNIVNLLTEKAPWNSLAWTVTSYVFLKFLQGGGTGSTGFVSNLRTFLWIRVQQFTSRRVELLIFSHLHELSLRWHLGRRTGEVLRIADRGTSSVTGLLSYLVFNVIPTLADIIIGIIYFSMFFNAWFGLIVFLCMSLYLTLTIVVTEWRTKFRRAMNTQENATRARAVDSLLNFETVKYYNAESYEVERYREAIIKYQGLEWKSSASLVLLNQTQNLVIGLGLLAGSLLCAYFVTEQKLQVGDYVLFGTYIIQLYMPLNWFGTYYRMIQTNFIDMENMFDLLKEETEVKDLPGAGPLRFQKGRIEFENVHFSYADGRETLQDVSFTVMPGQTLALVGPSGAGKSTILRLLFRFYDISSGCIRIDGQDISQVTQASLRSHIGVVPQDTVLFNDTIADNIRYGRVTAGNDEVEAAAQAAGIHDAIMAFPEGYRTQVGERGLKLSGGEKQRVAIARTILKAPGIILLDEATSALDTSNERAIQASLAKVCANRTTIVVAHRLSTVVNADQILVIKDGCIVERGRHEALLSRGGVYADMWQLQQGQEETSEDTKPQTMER

[16] = AML differentiation inducers, ER-HoxA9 marrow cells – cell-based, GFP/MAC1 double positive, flow cytometry, validation set, primary screen (AID 588685;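 active = differentiation response of at least 50%, scaled between solvent and reference control, from cells with both markers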;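 also: compound exposure lasts four days before antibody staining and flow analysis; 0% = DMSO wells and 100% = 5 µM fulvestrant positive control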); conditions: stronger effect = higher value, normalized: vehicle 0, fulvestrant 100

Row | Compound | percent of DMSO control GFP [1] | GFP response vs DMSO [2] | percent response of DMSO control [3] | GFP response vs DMSO [4] | GFP response, % of DMSO [5] | double positive events [6] [%] | vesicle binding response [6] | inhibition [7] | superoxide response (% of plate) [8] | aptamer binding inhibition [9] | response [10] | inhibition [11] | response [12] | binding (% of control) [13] | efflux inhibition (fraction of control) [14] | inhibition [15] | differentiation response [16]
1 | COc1cccc(=O)c2c(C)n(CC(=O)c3ccccc3)c(C)c12 | 100% (inactive) | 102% (inactive) | 95.1% (inactive) | 113% (inactive) | 113% (inactive) | 58.2 | 203% (inactive) | -72.7% (inactive) | 96.3% (inactive) | -1% (inactive) | -13.2% (inactive) | -9.87% (inactive) | 2.5% (inactive) | 98.8% (inactive) | 0.33 (inactive) | -32% (inactive) | -2.03% (inactive)
2 | CCOC(=O)C1C(=O)OC(C)(C)C1C(C)C(=O)c1ccc(C)cc1 (stereo not drawn) | 100% (inactive) | 103% (inactive) | 93.1% (inactive) | 110% (inactive) | 116% (inactive) | 61.9 | 218% (inactive) | -6.23% (inactive) | 118% (inactive) | 3% (inactive) | -17.2% (inactive) | -19% (inactive) | -5.62% (inactive) | 102% (inactive) | -0.09 (inactive) | 5% (inactive) | 13.7% (inactive)
3 | OCCN(CCO)c1nc(N2CCCCC2)c2nc(N(CCO)CCO)nc(N3CCCCC3)c2n1 | 105% (inactive) | 102% (inactive) | 100% (inactive) | 107% (inactive) | 108% (inactive) | 62.5 | 175% (inactive) | -9.63% (inactive) | 98% (inactive) | 3% (inactive) | 7.65% (inactive) | 18.6% (inactive) | 15.4% (active) | 106% (inactive) | 0.08 (inactive) | -6% (inactive) | -7.94% (inactive)
4 | CC1(C)CC(c2csc(N)n2)CCO1 (stereo not drawn) | 103% (inactive) | 106% (inactive) | 106% (inactive) | 86.8% (inactive) | 101% (inactive) | 65.9 | 915% (inactive) | 1.62% (inactive) | 101% (inactive) | 3% (inactive) | -0.12% (inactive) | 8.95% (inactive) | -0.04% (inactive) | 93.3% (inactive) | -0.14 (inactive) | -3% (inactive) | -4.64% (inactive)
5 | NC(N)=N/N=C/c1ccc(OS(=O)(=O)c2ccccc2)cc1 | 102% (inactive) | 101% (inactive) | 101% (inactive) | 90.4% (inactive) | 102% (inactive) | 61.3 | 141% (inactive) | 17.7% (inactive) | 93.2% (inactive) | -12% (inactive) | 13.2% (inactive) | -0.93% (inactive) | -4.93% (inactive) | 107% (inactive) | -0.03 (inactive) | 11% (inactive) | 4.2% (inactive)
6 | CCn1cc(C(=O)O)c(=O)c2ccc(C)nc21 | 99.5% (inactive) | 98.7% (inactive) | 92.4% (inactive) | 93.7% (inactive) | 106% (inactive) | 55.9 | 172% (inactive) | -15.8% (inactive) | 99.5% (inactive) | -1% (inactive) | 3.04% (inactive) | -4.75% (inactive) | -3.3% (inactive) | 108% (inactive) | 0.085 (inactive) | -8% (inactive) | -4.57% (inactive)
7 | CN(C)[C@@H]1C(=O)C(C(=O)NCN2CCCC2)=C(O)[C@@]2(O)C(=O)C3=C(O)c4c(O)cccc4[C@@](C)(O)C3CC12 (stereo partly drawn) | 103% (inactive) | 119% (inactive) | 112% (inactive) | 95.7% (inactive) | 93.3% (inactive) | 59 | 145% (inactive) | -45.9% (inactive) | 107% (inactive) | 92% (active) | 12.3% (inactive) | 94.1% (active) | -6.79% (inactive) | 30.6% (active) | -0.06 (inactive) | 8% (inactive) | 19.6% (inactive)
8 | CC(C)COC(=O)C1C(=O)CC(C)(O)C(C(=O)OCC(C)C)C1c1cccnc1 (stereo not drawn) | 90.4% (inactive) | 118% (inactive) | 102% (inactive) | 74.3% (inactive) | 88.4% (inactive) | 59.8 | 203% (inactive) | 8.4% (inactive) | 113% (inactive) | 2% (inactive) | -11.2% (inactive) | 2.38% (inactive) | 2.35% (inactive) | 102% (inactive) | -0.06 (inactive) | 18% (inactive) | -3.28% (inactive)
9 | CCOC(=O)C(NC(C)=O)C(O)c1ccc([N+](=O)[O-])cc1 (stereo not drawn) | 99.5% (inactive) | 105% (inactive) | 85.3% (inactive) | 124% (inactive) | 99.2% (inactive) | 57.3 | 211% (inactive) | -3.16% (inactive) | 103% (inactive) | 0% (inactive) | 4.84% (inactive) | -1.65% (inactive) | -1.89% (inactive) | 99.7% (inactive) | -0.21 (inactive) | 6% (inactive) | 32.8% (inactive)
